# Results published in PubChem BioAssay (NCATS).
# Unmarked numbers belong to inactive results. Calls come from the whole dose curve.
# Target: Glucocorticoid receptor (Homo sapiens) (UniProt P04150)
# Test: GR-EFC Redistribution (AID 451)
# Details: CHO-K1 GR-EFC translocation, beta-gal luminescence, 2 h
# Text: NIH Molecular Libraries Screening Centers Network [MLSCN]
# NIH Chemical Genomics Center [NCGC]
# The glucocorticoid receptor (GR) is a cytoplasmic receptor that belongs to the nuclear receptor family of ligand-dependent transcription factors. Upon glucocorticoid binding to its receptor, the glucocorticoid-GR complex translocates into the nucleus, where it binds as a dimer to specific DNA sequences (glucocorticoid response elements), enhancing or suppressing transcription of a wide variety of glucocorticoid-responsive genes. In addition to their important roles in normal physiology and metabolism, glucocorticoids are administered exogenously as treatments for a wide variety of allergic, autoimmune, and neoplastic conditions. Identification of compounds that modulate aspects of GR signalling would be useful in dissecting glucocorticoid response pathways as well as developing GR modulators with more targeted clinical effects.
# Traditionally, GR modulators have been identified using receptor binding or direct transactivation assays. However, assays for glucocorticoid-dependent nuclear translocation can also be used to screen for compounds affecting GR signaling.
# Immunocytochemical staining has been used to assay for GR translocation, but is not suitable for high throughout screening due to the multiple reagent addition and wash steps required. Recently, a novel cell-based GR assay in Enzyme Fragment Complementation (EFC) format was developed by DiscoveRx (Fremont, CA). The assay uses EFC of b-galactosidase (b-gal) as an indicator of GR-translocation in engineered CHO-K1 biosensor cells. The enzyme acceptor (EA) fragment of b-gal resides in the nucleus , as designed through the use of a proprietary set of sequence additions and modifications. The small peptide enzyme donor (ED) fragment of b-gal is fused directly to the C-terminus of GR, and is localized in the cytoplasm is the absence of receptor signaling. Upon binding to a GR ligand, the complex translocates to the nucleus, where intact enzyme activity is restored by complementation and b-gal activity is detected. We optimized this GR-EFC assay in homogenous 1536-well plate assay format for high throughput screening.
# NCGC Assay Protocol Summary:
# CHO-K1 cells stably expressing NLS-enzyme acceptor fragment (EA) of b-gal and GR-enzyme donor (ED) fragment of b-gal were maintained in F12 medium (Invitrogen, Carlsbad, CA) at 37 Celsius degrees under a humidified atmosphere containing 5% CO2 and 95% air. The medium contained 10% FBS, 2 mM L-glutamine, 50 U/ml penicillin 50 ug/ml streptomycin, and 250 ug/ml hygromycin and 500 ug/ml G418 (Invitrogen).
# GR-translocation was measured beta-gal enzyme activity using the PathHunter Detection Kit containing cell membrane permeablizing reagent and beta-gal substrate (DiscoveRx, Fremont, CA). All compounds were screened as titrations from 0.6 nM to 46 uM final concentration. The assay was performed in 1536-well format as follows:
# 5 uL cell suspension (1,000 cells)/well
# Incubation at 37 Celsius degrees for two hours
# 1.25 uL 1X detection buffer from the kit supplied by DiscoveRx
# Incubation at room temperature for one hour
# Read plate in luminescence mode in ViewLux plate reader (PerkinElmer)
# Keywords: NIH Roadmap, MLSCN, MLI, MLSMR, GR-EFC, GREFC, qHTS, NCGC
# Potency is the fitted concentration of half-maximal effect.
# Glucocorticoid receptor (Homo sapiens), sequence (P04150 whole entry, looked up): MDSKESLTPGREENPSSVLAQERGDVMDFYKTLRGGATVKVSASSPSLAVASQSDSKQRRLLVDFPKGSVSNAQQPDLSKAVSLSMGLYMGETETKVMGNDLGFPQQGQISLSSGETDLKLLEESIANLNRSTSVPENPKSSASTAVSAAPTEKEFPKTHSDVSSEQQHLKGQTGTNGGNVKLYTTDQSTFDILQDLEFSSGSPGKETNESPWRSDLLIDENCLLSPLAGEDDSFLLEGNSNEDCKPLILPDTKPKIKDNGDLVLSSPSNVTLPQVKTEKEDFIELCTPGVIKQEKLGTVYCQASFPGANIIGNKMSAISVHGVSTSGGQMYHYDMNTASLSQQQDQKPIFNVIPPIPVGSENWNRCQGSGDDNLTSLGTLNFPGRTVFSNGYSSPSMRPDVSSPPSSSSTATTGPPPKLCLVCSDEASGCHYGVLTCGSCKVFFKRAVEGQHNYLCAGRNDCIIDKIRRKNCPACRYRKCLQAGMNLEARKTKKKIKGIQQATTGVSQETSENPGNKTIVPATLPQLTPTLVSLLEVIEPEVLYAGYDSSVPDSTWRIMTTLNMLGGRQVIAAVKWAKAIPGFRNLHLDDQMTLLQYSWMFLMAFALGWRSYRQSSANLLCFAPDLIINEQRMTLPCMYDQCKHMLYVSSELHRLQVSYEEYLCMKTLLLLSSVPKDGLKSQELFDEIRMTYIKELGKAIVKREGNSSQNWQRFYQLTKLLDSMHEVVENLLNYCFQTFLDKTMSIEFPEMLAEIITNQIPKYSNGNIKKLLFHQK
row,Structure (SMILES),Potency [µM]
1,COc1cccc(Cn2c(=O)c(-c3ccc(F)cc3)nc3cnc(OC)nc32)c1,> 46
2,COCCn1c(=O)cnc2cnc(Oc3ccccc3)nc21,> 46
3,Cc1noc(C)c1-c1cc(NCc2ccccc2)ncn1,> 46
4,COCCNc1ccnc(-c2ccccc2C(F)(F)F)n1,> 46
5,COc1ccc2[nH]cc(CCNc3ncnc4ccc(-c5cccnc5)cc34)c2c1,> 46
6,COc1cccc(-c2nccc(NCc3cccc(C)c3)n2)c1,> 46
7,CN(C)c1ccc(-c2ccc3ncnc(-n4ccnc4)c3c2)cc1,> 46
8,COCCNc1ccnc(-c2ccccc2CN(C)C)n1,> 46
9,O=c1c(CCc2ccccc2)nc2cnc(N3CCNCC3)nc2n1CCc1ccccc1,> 46
10,Cc1noc(C)c1C(=O)N1CCC[C@@]2(CCN(C(=O)Nc3cccc(F)c3)C2)C1,> 46
11,c1cncc(CNc2ncnc3ccc(-c4ccoc4)cc23)c1,> 46
12,COc1cccc(Cn2c(=O)c(C)nc3cnc(OC)nc32)c1,> 46
13,O=C(c1cc(C(F)(F)F)cc(C(F)(F)F)c1)N1CCC2(CC1)CN(c1ccccn1)C2,> 46
14,COc1ccc(C(=O)N2CCC3(CC2)CN(c2ccncc2)C3)cc1,> 46
15,O=C(c1ccncc1)N1CCC2(CC1)CN(c1ccccc1)C2,> 46
16,Cc1cccc(CNc2cc(-c3c(C)noc3C)ncn2)c1,> 46
17,c1nc(NC2CCNCC2)c2cc(-c3ccoc3)ccc2n1,> 46
18,COc1ccc(-n2c(=O)c(-c3cccc(C#N)c3)nc3cnc(N4CCNCC4)nc32)cc1,> 46
19,COCCn1c(=O)c(-c2ccc(Cl)cc2)nc2cnc(OC)nc21,> 46
20,Cc1noc(C)c1C(=O)N1CCC[C@@]2(CCN(C(=O)NC(C)C)C2)C1,> 46

row,Structure (SMILES),Potency [µM]
1,O=C(Nc1ccccc1)N1CCCC2(CCN(C(=O)c3ccco3)CC2)C1,> 46
2,COc1ccc(-c2nc3cnc(N4CCOCC4)nc3n(C)c2=O)cc1,> 46
3,O=C(c1cnccn1)N1CCC[C@@]2(CCN(Cc3nccs3)C2)C1,> 46
4,Cn1cc(-c2nc3cnc(Oc4ccccc4)nc3n(C)c2=O)c2ccccc21,> 46
5,CC(C)NC(=O)N1CC[C@@]2(CCCN(C(=O)Oc3ccccc3)C2)C1,> 46
6,COCCn1c(=O)cnc2cnc(Nc3cccc(OC)c3)nc21,> 46
7,N#CCCn1c(=O)cnc2cnc(N3CCOCC3)nc21,> 46
8,O=c1c(CCc2ccccc2)nc2cncnc2n1Cc1ccc(F)cc1,> 46
9,COc1cccc(Nc2ncc3nc(-c4ccc(F)cc4)c(=O)n(C)c3n2)c1,> 46
10,COc1ccc(Oc2ncc3nc(-c4cccs4)c(=O)n(CCC#N)c3n2)cc1,> 46
11,c1cncc(CNc2cc(-c3ccc4c(c3)OCO4)ncn2)c1,> 46
12,COc1ccc(NC(=O)N2CCCC3(CCN(C(=O)c4csnn4)CC3)C2)cc1,> 46
13,CN(C)c1ncc2ncc(=O)n(C3CC3)c2n1,> 46
14,CN(C)Cc1ccccc1-c1nc(N2CCOCC2)c2ccccc2n1,> 46
15,Cc1noc(C)c1C(=O)N1CCC2(CCN(Cc3cc(C(F)(F)F)cc(C(F)(F)F)c3)CC2)CC1,> 46
16,COCCn1c(=O)c(-c2cc(F)cc(F)c2)nc2cnc(N3CCOCC3)nc21,> 46
17,COc1ccccc1CN1CC2(CCN(S(C)(=O)=O)CC2)C1,> 46
18,CN(C)C(=O)c1ccc(-c2cc(Nc3ccccc3)ncn2)cc1,> 46
19,O=c1cnc2cncnc2n1Cc1ccccc1,> 46
20,COc1ccc(-n2c(=O)c(-c3cccs3)nc3cnc(N(C)C)nc32)cc1,> 46
